# Several values for one entry are separate records, joined by “and”; a condition that tells them apart may be missing. Equal entries are not always repeated. Inconclusive results are not listed. Where a call stands in place of a potency, no number is given. Where a structure was tested more than once in an assay, its records may differ in their call. Activity calls are given as the source filed them. Calls follow the shape of the dose curve; as a rule, active = well fitted curve in the direction sought with a large enough effect in the repeat runs; inconclusive = weak or mixed curves; inactive = no such curve, though single readings can be large; an effect the other way counts as inactive or inconclusive.
# Key:
# [1] = molecular target: Cytochrome P450 1A2 (Homo sapiens) (UniProt P05177); assay: Cytochrome P450 Family 1 Subfamily A Member 2 (CYP1A2) small molecule antagonists: luciferase reporter qHTS assay (AID 1671199); conditions: P450-Glo CYP1A2 enzyme, luciferin luminescence, 1 h; series mostly up to 115 µM
# Procedure, shortened: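 Room-temperature CYP1A2 reaction with proluciferin substrate: compounds added from DMSO, 10 min preincubation, NADPH regeneration for 1 h. Luciferin detection reagent then added; luminescence recorded as RLU.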
# [2] = molecular target: Voltage-gated inwardly rectifying potassium channel KCNH2 (Homo sapiens) (UniProt Q12809); assay: Human Ether-a-go-go-Related Gene (hERG) channel small molecule antagonists: fluorescence cell-based qHTS assay (AID 1671200); conditions: hERG-U2OS cells, FluxOR thallium flux fluorescence; series mostly up to 76.8 µM
# Procedure, shortened: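 Thallium served as the potassium surrogate; its influx into dye-loaded U2OS cells carrying the channel was measured by fluorescence over 2 min.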
# [3] = molecular target: Cytochrome P450 3A4 (Homo sapiens) (UniProt P08684); assay: Cytochrome P450 Family 3 Subfamily A Member 4 (CYP3A4) small molecule antagonists: luciferase reporter qHTS assay (AID 1671201); conditions: P450-Glo CYP3A4 enzyme, luciferin luminescence, 1 h; series mostly up to 115 µM
# Procedure, shortened: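 Relative luminescence units after 20 min with luciferin detection reagent served as read-out. Beforehand, CYP3A4 turned over a proluciferin substrate for 1 h at room temperature with NADPH regeneration, following 10 min compound preincubation.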
# Also: nearly all actives have a fitted effect of over 50% in size.
# Potency is read from the fitted curve at half-maximal effect.
# Sequence of Voltage-gated inwardly rectifying potassium channel KCNH2 (Homo sapiens) (Q12809 whole entry, looked up): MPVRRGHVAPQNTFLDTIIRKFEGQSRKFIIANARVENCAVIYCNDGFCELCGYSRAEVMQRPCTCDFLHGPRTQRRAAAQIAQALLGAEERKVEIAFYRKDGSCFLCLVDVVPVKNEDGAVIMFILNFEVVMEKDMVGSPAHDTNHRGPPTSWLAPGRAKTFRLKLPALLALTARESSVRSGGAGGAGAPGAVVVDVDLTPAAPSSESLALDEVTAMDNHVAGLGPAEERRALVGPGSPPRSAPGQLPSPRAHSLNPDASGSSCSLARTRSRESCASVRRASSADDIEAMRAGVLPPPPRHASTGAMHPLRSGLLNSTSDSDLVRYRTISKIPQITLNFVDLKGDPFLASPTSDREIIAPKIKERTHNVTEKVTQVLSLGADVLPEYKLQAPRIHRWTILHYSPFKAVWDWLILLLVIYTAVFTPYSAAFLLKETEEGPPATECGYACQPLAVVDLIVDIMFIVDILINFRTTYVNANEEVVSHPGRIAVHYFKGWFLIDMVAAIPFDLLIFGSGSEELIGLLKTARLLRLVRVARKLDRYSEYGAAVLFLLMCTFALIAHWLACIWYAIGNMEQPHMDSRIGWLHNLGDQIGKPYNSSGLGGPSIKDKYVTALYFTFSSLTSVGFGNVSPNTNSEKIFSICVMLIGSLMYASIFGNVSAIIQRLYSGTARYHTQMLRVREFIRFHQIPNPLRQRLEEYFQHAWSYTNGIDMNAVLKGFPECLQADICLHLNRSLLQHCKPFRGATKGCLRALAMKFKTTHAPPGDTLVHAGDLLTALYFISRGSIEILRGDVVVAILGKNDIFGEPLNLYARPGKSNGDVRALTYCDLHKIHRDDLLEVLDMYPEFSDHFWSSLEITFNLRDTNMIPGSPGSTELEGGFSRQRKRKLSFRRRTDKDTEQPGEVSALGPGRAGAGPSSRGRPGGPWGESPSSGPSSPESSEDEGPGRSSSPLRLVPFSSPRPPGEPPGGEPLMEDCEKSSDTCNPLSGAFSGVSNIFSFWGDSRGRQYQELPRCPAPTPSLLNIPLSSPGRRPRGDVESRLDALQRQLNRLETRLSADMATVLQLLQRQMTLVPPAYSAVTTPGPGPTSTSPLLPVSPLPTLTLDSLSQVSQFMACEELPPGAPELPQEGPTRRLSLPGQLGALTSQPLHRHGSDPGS
# Sequence of Cytochrome P450 3A4 (Homo sapiens) (P08684 whole entry, looked up): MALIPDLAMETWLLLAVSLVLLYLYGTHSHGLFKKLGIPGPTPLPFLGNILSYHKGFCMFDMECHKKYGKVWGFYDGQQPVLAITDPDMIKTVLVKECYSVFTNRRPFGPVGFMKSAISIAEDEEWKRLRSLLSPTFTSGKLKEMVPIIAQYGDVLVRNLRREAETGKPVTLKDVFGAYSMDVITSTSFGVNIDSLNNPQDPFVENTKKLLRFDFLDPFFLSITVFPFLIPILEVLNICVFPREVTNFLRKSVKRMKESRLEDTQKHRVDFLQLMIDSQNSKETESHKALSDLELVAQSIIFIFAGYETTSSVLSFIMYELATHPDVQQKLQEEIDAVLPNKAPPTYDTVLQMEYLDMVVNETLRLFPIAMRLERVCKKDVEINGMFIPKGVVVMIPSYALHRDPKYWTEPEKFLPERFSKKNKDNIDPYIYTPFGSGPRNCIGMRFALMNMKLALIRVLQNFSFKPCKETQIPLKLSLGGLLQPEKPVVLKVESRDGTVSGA
# Sequence of Cytochrome P450 1A2 (Homo sapiens) (P05177 whole entry, looked up): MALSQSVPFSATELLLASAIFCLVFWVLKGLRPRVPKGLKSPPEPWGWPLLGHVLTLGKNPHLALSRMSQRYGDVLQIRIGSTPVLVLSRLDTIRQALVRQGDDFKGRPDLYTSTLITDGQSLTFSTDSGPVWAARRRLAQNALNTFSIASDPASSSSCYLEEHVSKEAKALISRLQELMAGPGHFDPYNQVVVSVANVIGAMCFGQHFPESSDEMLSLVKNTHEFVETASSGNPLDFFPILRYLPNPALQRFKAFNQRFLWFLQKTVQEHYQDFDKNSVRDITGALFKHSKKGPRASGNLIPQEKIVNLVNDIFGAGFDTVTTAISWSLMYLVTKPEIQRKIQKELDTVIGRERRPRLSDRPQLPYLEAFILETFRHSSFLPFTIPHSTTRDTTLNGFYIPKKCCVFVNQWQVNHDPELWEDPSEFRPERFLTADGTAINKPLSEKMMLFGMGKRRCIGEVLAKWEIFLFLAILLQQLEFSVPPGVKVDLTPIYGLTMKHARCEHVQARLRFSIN
SMILES,Potency [1],Potency [2],Potency [3]
COC(=O)Nc1nc2ccc(Sc3ccccc3)cc2[nH]1,12.6 µM (active),inactive,inactive
NCc1cccc(CN)c1,35.6 µM (active),inactive,36.6 µM (active) and 2.83 µM (active)
CCCCCC/C=C/CCCCCCCC(=O)O,inactive,inactive,inactive
CCOC(=O)[C@H](CCc1ccccc1)N[C@@H](C)C(=O)N1Cc2ccccc2C[C@H]1C(=O)O,inactive,inactive,–
CN(C)c1cccc(O)c1,32.2 µM (active) and 31.7 µM (active),inactive,–
CC1CC(OC(=O)c2ccccc2O)CC(C)(C)C1 (configuration not stated),inactive and 27.5 µM (active),inactive,inactive
O=C(Cl)c1c(Cl)c(Cl)c(C(=O)Cl)c(Cl)c1Cl,inactive,inactive,inactive
C/C=C(C)/C=C/C=C(C)C,39.9 µM (active),inactive,31.3 µM (active) and 35.6 µM (active)
O=S(=O)(Oc1ccc(Cl)cc1Cl)c1ccccc1,2.28 µM (active) and 2.24 µM (active),49.8 µM (active) and 34.7 µM (active),inactive
Nc1cc(-c2ccncc2)c[nH]c1=O,35.6 µM (active),–,–
CC(C)(N=C=O)c1cccc(C(C)(C)N=C=O)c1,inactive,inactive,2.81 µM (active) and 7.96 µM (active)
COCC(=O)O,inactive,inactive,inactive
CN(CCOc1ccc(CC2SC(=O)NC2=O)cc1)c1ccccn1 (configuration not stated),inactive,inactive,–
CC[Si](OC(C)=O)(OC(C)=O)OC(C)=O,inactive,inactive,3.17 µM (active) and 35.6 µM (active)
